Screening data (PubChem)
In the library only some 4% were active in any assay of this set; here they are far more common.
BoNT-A LC inh2: inhibitors of Botulinum neurotoxin A light chain protease; multiplex microsphere protease substrate cleavage, flow cytometry; inhibition, % at 10 µM; hit rate 0.17% among 360,000; AID 588499; also: plate controls were buffer without enzyme for full effect and enzyme alone for no effect
Anthrax LF prot: anthrax lethal factor protease inhibition; P15917; AID 588501; inhibition, % at 10 µM; multiplex microsphere protease cleavage assay, LF; hit rate 0.12% among 360,000; also: plate controls were buffer without enzyme for full effect and enzyme alone for no effect
Target sequence (P15917 whole entry, looked up): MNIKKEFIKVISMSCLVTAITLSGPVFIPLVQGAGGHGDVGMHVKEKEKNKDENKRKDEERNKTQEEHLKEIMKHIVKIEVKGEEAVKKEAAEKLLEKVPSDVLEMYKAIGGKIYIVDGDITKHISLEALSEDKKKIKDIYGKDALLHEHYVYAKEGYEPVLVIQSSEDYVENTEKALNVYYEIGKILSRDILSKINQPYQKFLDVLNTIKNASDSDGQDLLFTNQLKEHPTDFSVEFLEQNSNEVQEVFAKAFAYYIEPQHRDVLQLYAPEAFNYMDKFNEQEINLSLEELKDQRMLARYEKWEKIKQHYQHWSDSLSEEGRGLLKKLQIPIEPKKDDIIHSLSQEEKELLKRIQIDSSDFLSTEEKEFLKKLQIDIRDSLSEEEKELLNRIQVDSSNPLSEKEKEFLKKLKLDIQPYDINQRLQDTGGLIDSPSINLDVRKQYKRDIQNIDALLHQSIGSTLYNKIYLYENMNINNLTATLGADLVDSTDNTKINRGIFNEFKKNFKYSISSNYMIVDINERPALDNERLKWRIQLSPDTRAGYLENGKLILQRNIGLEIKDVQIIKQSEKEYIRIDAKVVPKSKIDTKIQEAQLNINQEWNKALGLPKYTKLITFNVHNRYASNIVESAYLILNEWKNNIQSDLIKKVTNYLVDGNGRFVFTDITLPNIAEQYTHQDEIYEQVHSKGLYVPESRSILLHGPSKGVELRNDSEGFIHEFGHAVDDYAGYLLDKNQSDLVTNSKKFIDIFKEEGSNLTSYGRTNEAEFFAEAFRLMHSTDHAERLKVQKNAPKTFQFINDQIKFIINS
BoNT F protease: BoNT F light chain protease inhibition; Multiplex microsphere protease cleavage assay, flow cytometry; inhibition, % at 10 µM; hit rate 0.22% among 360,000; in the data active = inhibition above about 35%, passing the limit was not always enough; inconclusive = no clear call, values can overlap the other calls; also: plate controls were buffer without enzyme for full effect and enzyme alone for no effect
MazEF act: activators of E. coli MazEF toxin-antitoxin RNase; P0AE70; FAM/BHQ RNA-DNA oligo cleavage fluorescence, 5 h; activation, % at 20 µM; hit rate 0.32% among 350,000; AID 504720; in the data active = activation above about 50%
Autofluor counter: counter-screen for toxin protease inhibitors: compound fluorescence; compound autofluorescence counterscreen, microsphere flow cytometry; hits give high values; fluorescence intensity (concentration not given with the values); hit rate 3.1% among 360,000; AID 624483; in the data active = fluorescence intensity above about 16000; inconclusive = no clear call, values can overlap the other calls
DUSP3 inh: blocks human VHR1 dual specificity phosphatase; recombinant VHR phosphatase, pNPP absorbance; hit rate 0.52% among 290,000; inhibition, % at 13.3 µM; in the data active = inhibition above about 50%
Active calls of the source: *; ? = inconclusive; · = no result shown. Rule as the data show it, unless noted: active = inhibition above about 30%; inconclusive = no clear call, values can overlap the other calls; inactive = below that.

SMILES	BoNT-A LC inh2	Anthrax LF prot	BoNT F protease	MazEF act	Autofluor counter	DUSP3 inh
Cc1ccc(-c2cc(-c3ccco3)c3c(N)c(C(=O)NN)oc3n2)cc1	0	-11	-22	9	4125	5
CC(C)C(=O)N1C2CCC1CC(O)(c1ccc(F)cc1)C2 (centres undefined)	0	2	-11	10	4025	7
Cc1cc(C)n(CC(=O)N2CCCC(C(=O)c3cccc(OC(C)C)c3)C2)n1 (centres undefined)	0	-1	-4	-1	2321	52*
COC(=O)C1C(O)=C(C=NC2CCCCC2)C(=O)CC1(C)C (centres undefined)	0	-1	-15	1	5210	18
COc1ccc(-c2cc(-c3c(O)c(OC)c4occc4c3OC)[nH]n2)cc1	?	-7	-5	-2	21696*	24
Cc1ccc(NC(=S)NC(=O)CC2CC(C)(C)OC2=O)cc1 (centres undefined)	0	-1	-2	12	2454	58*
COCCNc1nc(-c2cc(-c3ccccc3)on2)cc(C(C)C)n1	0	2	-9	4	4143	4
Cc1nnsc1C(=O)Nc1ccccc1Cl	1	0	0	-4	21871*	14
CC(C)C1Cc2c(sc(NC(=S)NC(=O)c3ccccc3)c2C#N)CO1 (centres undefined)	-1	3	-9	-5	2558	26
CCOC(=O)N1CCC(=NNS(=O)(=O)c2cccc([N+](=O)[O-])c2)CC1	-8	-2	-8	47	22772*	15
COc1ccc(CNC(=O)c2cc3c(=O)n4cccc(C)c4nc3n(CC3CCCO3)c2=N)cc1 (centres undefined)	-1	2	-1	8	6426	16
CC(=O)C[C@H]1c2cc(C(F)(F)F)ccc2S(=O)(=O)N1C1CCCCC1	0	-4	-5	4	3949	·
CC(=O)c1cccc(NC(=O)C2CC(c3ccc(F)cc3)=NO2)c1 (centres undefined)	0	-4	21	-4	4262	8
CCc1sc(C(=O)N2CCN(S(C)(=O)=O)CC2)cc1Br	-2	0	0	-9	23583*	16
C=CCN1C(=O)/C(=C/c2ccc(-c3ccc(F)cc3)o2)SC1=S	79*	64*	26	-108	3620	10
O=C(O)CSc1nnc(-c2ccncc2)n1CCc1ccccc1	-5	0	-6	5	22072*	14
O=C1CC(C(=O)Nc2ccccc2)C2(CCCC2)O1 (centres undefined)	1	-13	5	2	6305	9
Cc1ccc(-c2cc(-c3ccc4c(c3)OCO4)c(C#N)c(N)n2)o1	1	4	-6	18	9215	26
Cc1cc(/C=C(\C#N)C(=O)NCc2cccs2)c(C)[nH]1	0	2	0	4	4030	12
O=C1C2C3C=CC(C3)C2C(=O)N1c1ccccc1 (centres undefined)	?	-2	-3	-3	22433*	37
COc1cccc(NS(=O)(=O)c2ccc(NC(C)=O)cc2)c1	?	2	1	3	23977*	-8
CCOc1ccc(C2=Nn3c(nnc3-c3ccccn3)SC2)cc1	-1	-1	-20	5	3895	7
COc1ccc(CN(CC2CCCO2)C(=O)CN2C(=O)COc3ccccc32)cc1OC (centres undefined)	0	4	18	0	3722	18
CCOc1cc(-c2nc(-c3ccc(C)nc3OC)no2)cc(OCC)c1OCC	0	-7	-3	-3	5845	4
O=C(Nc1ccon1)c1cc2c(s1)CCCCCC2	?	-1	-4	2	16721*	19
SMILES	BoNT-A LC inh2	Anthrax LF prot	BoNT F protease	MazEF act	Autofluor counter	DUSP3 inh
Cc1noc(C)c1C(=O)N1CCC(Cc2ccccc2)CC1	?	1	1	-2	22708*	-15
O=[N+]([O-])c1cccc(/C=N/n2c(COc3ccccc3)n[nH]c2=S)c1	0	-8	3	-4	16172*	1
COc1cccc(CC(=O)Nc2cc(S(=O)(=O)N3CCOCC3)ccc2N2CCOCC2)c1	0	-1	5	1	4872	30
CCOC(=O)c1sc(NC(=O)CSc2nnc(Cc3ccccc3)o2)c(C(=O)OCC)c1C	-1	-4	-3	0	23789*	6
CCOc1cc(NC(=O)c2ccco2)c(OCC)cc1NC(=O)Cc1cccc(OC)c1	0	-1	-29	-8	3622	-9
COc1ccc(Br)cc1C(=O)Nc1ccccc1-c1ccccc1	-15	-3	-15	-1	28074*	-1
C/C(=N/NC(=O)c1cc(-c2cccc([N+](=O)[O-])c2)n[nH]1)c1ccc(Cl)cc1	0	-1	1	56*	10348	7
O=C(CCN1CCN(Cc2ccccc2)CC1)Nc1ccc(OCc2ccccc2)cc1	-2	-4	-4	7	17367*	21
COc1ccccc1-c1nnc(NC(=O)CCS(=O)(=O)c2ccc(F)cc2)o1	0	0	0	4	2940	·
CC(C)(C)OC(=O)N/N=C/c1ccc(N2CCOCC2)s1	1	-1	-8	226*	1950	-7
CC1CC2(CC(C)(C(=O)CSc3nc4ccccc4s3)OC2=O)C(=O)O1 (centres undefined)	-3	0	-3	2	23789*	3
CCOC(=O)c1oc2ccccc2c1NC(=O)CCl	0	-3	?	4	3651	14
O=C(CSc1nc2cc(Cl)ccc2c(=O)n1Cc1ccco1)Nc1ccc(S(=O)(=O)N2CCOCC2)cc1	0	-3	5	-11	1984	2
Cc1cn(CC(=O)NCc2ccc(N(C)C)cc2)c(=O)[nH]c1=O	0	-6	-3	11	3561	·
C=CCN(c1ccc(F)cc1)S(=O)(=O)c1cc(C(=O)NC2CCC(O)CC2)ccc1Cl (centres undefined)	-2	0	-17	-2	6419	·
CC(C)C[C@H](N)c1nnc(SCc2ccc(Cl)cc2)o1	0	4	?	4	3623	5
COc1cc2[nH]c(=S)n(Cc3cccs3)c(=O)c2cc1OC	-1	-1	0	-11	4424	15
COc1cc(C(=O)Oc2ccccc2/C=N/NC(=O)c2ccc(C)c(Cl)c2)cc(OC)c1OC	0	1	0	-7	2602	30
CCC(C)n1c(O)c(C=NCC2CCCO2)c(=O)[nH]c1=S (centres undefined)	0	0	2	7	4462	25
COc1ccc(/C=C/C(=O)OC(C)CN2CCCCC2)cc1 (centres undefined)	-3	1	?	5	4198	-7
CC1CCCCC1NC(=O)c1ccc(CNc2c(N3CCCC3)c(=O)c2=O)cc1 (centres undefined)	-1	-7	-3	9	5891	24
CCC(CC)c1nnc(NC(=O)c2c(-c3ccccc3)noc2C)s1	0	-9	-4	12	5431	50*
COCCNCc1ccccc1	-3	0	-4	0	24425*	-6
COC(=O)c1[nH]c2c(c1C)C(=O)CC(c1ccc(OC)c(OC)c1)C2 (centres undefined)	1	8	-10	8	3677	2
